Compound activity as filed in PubChem BioAssay.
G9a inh – blocks human histone lysine methyltransferase G9a; Potency, µM (doses to about 102 µM), usual class: inhibitors; AID 504332; Q96KQ7; G9a H3K9 monomethylation, AlphaScreen, 2 h; 350,000 tested, 8.8% active; further: nearly all actives have a fitted effect of over 75% in size
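Readings reflect AlphaScreen signal from monomethyl-H3K9 antibody detection. HMT at 20 nM; substrate b-H3K9 500 nM; cofactor SAM 20 uM; 2 h RT reaction; compounds tested as titrations in qHTS with 15 min preincubation.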
PI5P4K alpha inh – PI5P4K alpha (human) kinase inhibition; PI5P4Kalpha enzyme, ADP-Glo luminescence, 60 min; hits give low values; max response, %; 330,000 tested, 1.2% active; active means max response of -50% or lower; inconclusive means between -30% and -50%; inactive means -30% or higher; further: value at the top dose of about 77 µM
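ADP-Glo luminescence end-point after a 60 min room-temperature kinase reaction. PI5P4Kalpha and substrate in HEPES pH 7.4 buffer with EGTA, 0.1% CHAPS and 5% DMSO; ATP at 5 microM final.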
JMJD2A Tudor – inhibitors of human JMJD2A Tudor domain. O75164. AlphaScreen JMJD2A-Tudor / H3K4me3 peptide binding. Potency, µM (doses to about 114 µM), usual class: inhibitors. 390,000 tested, 4.4% active; further: nearly all actives have a fitted effect of over 50% in size
PLK1 PBD block – PLK1 (human) polo-box domain binding inhibition. Plk1 PBD binding of FITC phosphopeptide, fluorescence polarization. 360,000 tested, 2.8% active. Potency, µM, actives largely listed as inhibitors. P53350; further: series mostly up to about 57 µM; nearly all actives have a fitted effect of over 65% in size
BAZ2B inh – inhibitors of human BAZ2B bromodomain; Q9UIF8; AlphaScreen BAZ2B-H3K14Ac peptide displacement; Potency, µM (top dose mostly 114 µM), actives largely listed as inhibitors; 360,000 tested, 4.4% active; further: nearly all actives have a fitted effect of over 60% in size
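Compounds, titrated to a top concentration of 110 uM, were incubated 30 min at room temperature with preformed BAZ2B/acetyl-K14 H3 peptide complex (50 nM each). Proximity signal was measured by AlphaScreen after 20 min with beads.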
HP1b chromo inh – HP1-beta chromodomain-methylated histone interaction inhibition; P83916; Potency, µM (series often up to 114 µM), hits mostly inhibitors; 390,000 tested, 0.56% active; AlphaScreen HP1-beta / biotin-H3K9me3 peptide binding; further: nearly all actives have a fitted effect of over 70% in size
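Compound inhibition of the preformed complex between 50 nM HP1-beta and 50 nM biotinylated H3K9me3 peptide was read by AlphaScreen. Buffer was PBS pH 7.4 with 0.01% Tween-20. Incubations ran 30 min at room temperature, with 10 ug/mL donor/acceptor beads.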
A number is an active result; – = inactive; ? = inconclusive; · = no result given; [ ] = dose if it differs, or a comment. The list is not random: actives were taken first. Their share in the collection is about 12%. Unless noted, the call rests on the fitted dose curve; in most records, active means well fitted curve in the direction sought with a large enough effect; inconclusive means small, poorly fitted or top-dose-only effect, or another doubt; inactive means no such curve, though single readings can be large; an effect the other way counts as inactive or inconclusive.

SMILES	G9a inh	PI5P4K alpha inh	JMJD2A Tudor	PLK1 PBD block	BAZ2B inh	HP1b chromo inh
COc1ccccc1N1CC(C)(C)C(=O)N(C(=O)c2ccc(Cl)cc2)C1=S	39.8µM	–	?	–	–	–
CN(C)C(=O)CSc1nc2ccccc2n1Cc1ccccc1	–	–	–	–	–	–
COc1cc(C(=S)N2CCC(C(N)=O)CC2)ccc1O	?	–	–[11.4 µM]	26.7µM	–	–
COc1cc(CNCCC2CCOC(C)(C)C2)ccc1O (configuration not stated)	50.1µM	–	–	–	–	–
COc1ccc(-c2nc3cncnc3n(-c3ccccc3)c2=O)cc1	–[0.501 µM]	·	·	·	·	·
COc1ccccc1Nc1nc(NCCO)c2ccccc2n1	–	·	·	·	–	·
COc1cc(NC(=O)c2nn(-c3ccc(F)cc3)c(=O)n(C)c2=O)cc(OC)c1OC	–	·	–	·	–	–
CCn1cc(C(=O)O)c(=O)c2cc(S(=O)(=O)N(C)C)ccc21	?	·	20µM	–	–	–
COC(=O)C1=C(C)N(C)C(=O)NC1c1cc2c(cc1[N+](=O)[O-])OCO2 (configuration not stated)	?	–	–	–	50µM	–
CCC1(C)CC2(CCCN(CCC(=O)c3ccccc3)C2)CCO1 (configuration not stated)	50µM	–	–	?	–	–
Cc1ccc2c(c1)cc(CN(Cc1cccs1)C(=O)c1ccco1)c1nnnn12	–	?	28.2µM	8.44µM	–	?
COc1ccc(CN2CCC(=O)N(CCO)CC2)cc1OC	·	–	–	–	–	–
CCS(=O)(=O)N1CCN(c2nc(-c3ccccc3)cs2)CC1	13µM	·	–	–	–	–
COc1cccc(OC)c1C(=O)Nc1cccc(-c2cn3ccsc3n2)c1	–	·	–	·	–	–
COC(=O)c1c(NC(=O)Cc2ccccc2)sc2c1C(C(=O)OC)CC2 (configuration not stated)	40µM	–	–	17µM	?	–
CC(=O)Nc1ccc(NC(=S)NC(=O)/C=C/c2ccco2)cc1	–[0.501 µM]	-64	?	?	?	–
NC(=O)CC(NC(=O)c1ccccc1)c1ccc(NC2CCN(Cc3ccccc3)CC2)c([N+](=O)[O-])c1 (configuration not stated)	50.1µM	–	–	–	?	–
C[n+]1ccccc1/C=N\O	–[21.5 µM]	·	·	·	·	·
CCCCCCCCCCCCC/C=C/[C@@H](O)[C@H](CO)NCCCCCCCC	–	·	·	·	·	·
CCOc1ccc(/C=C/C(=O)Nc2sc3c(c2C(=O)OC)C(C(=O)OC)CC3)cc1 (configuration not stated)	1.1µM	·	56µM	·	?	?
O=C(COc1ccccc1)N/N=C/c1ccc([N+](=O)[O-])o1	–	-55.1	–	–	–	–
COc1ccc(NS(=O)(=O)c2ccc(N3C(=O)CCC3=O)cc2)cc1	–[12.7 µM]	–	–	–	–	–
CCCCN(C(=O)C1CC(=O)N(c2ccc(C)cc2)C1)c1c(N)n(CCC)c(=O)[nH]c1=O (configuration not stated)	45µM	–	–	–	–	–
COc1ncc2nc(-c3ccccc3)c(=O)n(C3CC3)c2n1	–[0.501 µM]	·	·	·	·	·
CCC1(c2ccccc2)NC(=O)N(CC(=O)NCC2COc3ccccc3O2)C1=O (configuration not stated)	–	–	–	–	–	–
SMILES	G9a inh	PI5P4K alpha inh	JMJD2A Tudor	PLK1 PBD block	BAZ2B inh	HP1b chromo inh
CC(C)C(=O)N1CCN(c2nc(-c3ccc(Cl)cc3)cs2)CC1	?	–	–	–	–	–
Cc1ccc(C(=O)C[n+]2ccc(Cc3ccccc3)cc2)cc1	45µM	–	–	–	–	–
Cc1ccc(-c2csc3ncnc(NCCC(=O)O)c23)cc1	·	?	–	–	–	–
Cc1cc(N)c2ccccc2n1	?	–	–	–	–	–
CSc1nccc(-c2nn(-c3ccc(C)cc3)ccc2=O)n1	–	–	56.2µM	?	25.1µM	–
O=C(CN1C2=NCCN2c2ccccc21)c1ccc(Br)cc1	–	–	–	–	–	–
CSc1ccc(S(=O)(=O)N2CCC(C(=O)Nc3ccc(NC(C)=O)cc3)CC2)cc1	39.8µM	–	–	–	–	–
Cc1c(C#N)c(NC(=O)CCl)n(Cc2ccc(F)cc2)c1C	?	–	–	–	–	–
Cc1ccc(-c2ccc(CCC(=O)O)o2)cc1	?	·	?	?	–	–
Cn1ccnc1C(O)c1ccco1 (configuration not stated)	?	·	56µM	–	–	–
CN(C)CCN(C(=O)c1ccc(S(=O)(=O)N(C)C)cc1)c1nc2cc3c(cc2s1)OCCO3	56µM	–	–	?	·	–
CNC(=O)c1ccc(NC(=O)CC2SC(N3CCCC3)=NC2=O)cc1 (configuration not stated)	2µM	–	–	–	–	–
COc1ccc(OC)c(CN2CCC(Cc3ccccc3)CC2)c1	·	–	50µM	–	56µM	?
COC(=O)c1cc(C(=O)c2c(C)cc3ccccn23)cc([N+](=O)[O-])c1	31.6µM	–	44.7µM	–	?	?
COc1ccc(S(=O)(=O)N(C)CC(=O)NCc2ccc3c(c2)OCO3)cc1	–	–	–	–	–	–
Cc1cccc(C(=O)Oc2c(Br)cc(Br)cc2/C=N/NC(=O)c2ccncc2)c1	–	–	–	30µM	–	–
Cc1c(C(=O)N2CCC(C)CC2)c(S(=O)(=O)N(Cc2ccccc2)C(C)(C)C)c(C)n1C	–[12.7 µM]	·	–	·	–	–
COc1ccc2[nH]cc(CCNc3ncnc4ccc(-c5c(C)noc5C)cc34)c2c1	–[0.501 µM]	·	·	·	·	·
O=[N+]([O-])c1ccc(S(=O)(=O)NCC2COc3ccccc3O2)cc1 (configuration not stated)	–	–	–	–	?	–
O=C(/C=C/c1ccc(OC2CSC2)cc1)c1ccccc1	–	?	?	27µM	–	–
CCSc1nnc(Cc2cc(=O)[nH]c(=O)[nH]2)n1-c1cccc(C)c1	?	–	–	–	–	–
COc1cc(NC(=O)CSc2ncnc3sc4c(c23)CCC(C)C4)c(C(=O)O)cc1OC (configuration not stated)	20µM	–	–	16.8µM	–	–
OCCN1CCN(CCOc2cccc(Cl)c2)CC1	·	–	?	–	?	–
COc1cc2c(cc1OC)C(COc1ccc3c(C)cc(=O)oc3c1)N(C(=O)c1cccc(OC)c1OC)CC2 (configuration not stated)	–	·	?	·	–	–
